# About 5,100 (32%) of roughly 16,000 compounds were called active. About 25% were inconclusive and are not listed. Some of the results follow. A number with no mark means an inactive call. Calls follow the shape of the dose curve; as a rule, active = well fitted curve in the direction sought with a large enough effect; inconclusive = small, poorly fitted or top-dose-only effect, or effect the other way; inactive = no such curve, though single readings can be large or run the other way.
# Biological target: Cytochrome P450 3A4 (Homo sapiens) (UniProt P08684)
# Experiment: Cytochrome panel assay with activity outcomes
# Conditions: recombinant CYP, pro-luciferin dealkylation, luminescence, p450-cyp3a4; series mostly up to 57.1 µM
# % is scaled to controls: 0 for no effect and ±100 for the full control effect.
# Sequence of Cytochrome P450 3A4 (Homo sapiens) (P08684 whole entry, looked up): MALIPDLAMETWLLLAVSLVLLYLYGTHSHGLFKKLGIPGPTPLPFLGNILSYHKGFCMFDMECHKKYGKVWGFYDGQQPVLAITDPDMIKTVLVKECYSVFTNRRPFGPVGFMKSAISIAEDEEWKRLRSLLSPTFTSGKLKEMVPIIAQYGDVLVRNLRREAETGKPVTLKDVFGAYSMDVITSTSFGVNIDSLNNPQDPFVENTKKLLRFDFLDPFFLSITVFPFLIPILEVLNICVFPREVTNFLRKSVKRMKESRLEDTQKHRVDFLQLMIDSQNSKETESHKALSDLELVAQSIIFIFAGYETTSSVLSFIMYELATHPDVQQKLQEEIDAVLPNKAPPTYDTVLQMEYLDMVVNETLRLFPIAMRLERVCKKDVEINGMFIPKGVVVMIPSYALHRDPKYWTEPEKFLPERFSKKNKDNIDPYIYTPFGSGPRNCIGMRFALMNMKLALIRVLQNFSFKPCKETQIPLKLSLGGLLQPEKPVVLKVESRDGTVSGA
SMILES,AC50,"activity, negative = inhibition"
NC[C@H]1O[C@H](n2cnc3c(N)ncnc32)C[C@@H]1O,,-10.5% [at 11.4 µM]
Fc1ccc(Nc2ccnc(-c3ccc4c(c3)OCO4)n2)cc1,2 µM (active),
C[C@@H](C1=C(CCN(C)C)Cc2ccccc21)c1ccccn1,inactive,
COc1ccc(Cl)cc1NC(=O)NCCCl,inactive,
CC(C)CN1CCC2(CC1)CCN(C(=O)c1cccc(F)c1)CC2,inactive,
Nc1ccc(CCNc2ncnc3c2ncn3[C@@H]2O[C@@H](CO)[C@H](O)[C@@H]2O)cc1,25.1 µM (active),
Cn1c(=O)c2nc(-c3ccccc3)oc2c2ccccc21,12.6 µM (active),
O=C(NCCc1ccc(Cl)cc1)C1CCN(S(=O)(=O)N2CCC3(CC2)OCCO3)CC1,3.55 µM (active),
COc1ccc(Cl)cc1NC(=O)CN1C(=O)CSC1=O,7.94 µM (active),
COc1ccc(CC(=O)Nc2ccc(-c3nnc(-c4ccccc4)o3)cc2)cc1,inactive,
COC(=O)[C@@]1(Cc2ccccc2)[C@H]2c3cc(C(=O)N4CCCC4)n(Cc4ccsc4Br)c3C[C@H]2CN1C(=O)c1ccccc1,3.98 µM (active),
COc1ccc(-c2nc3cnc(Nc4cccc(OC)c4)nc3n(CCC#N)c2=O)cc1,3.98 µM (active),
CCn1cc(C(=O)O)c(=O)c2cnc(N3CCCC3)nc21,inactive,
C=C(CC1([C@@H](NP(=O)(c2ccccc2)c2ccccc2)[C@H]2C[C@@H]2CCCC)CC1)c1cccc(OC)c1,2.51 µM (active),
Cc1ccc(S(=O)(=O)N(CCCN2CCCC2=O)Cc2cc3c(C)ccc(C)c3[nH]c2=O)cc1,1.12 µM (active),
COC(=O)N1CCC2(CCN(C(=O)NC(C)C)CC2)CC1,inactive,
COc1ccccc1-c1nccc(-n2ccnc2)n1,1.58 µM (active),
CCCS(=O)(=O)N1CCCC(C(=O)N2CCN(C(=O)OCC)CC2)C1 (centres undefined),inactive,
Cc1nn(Cc2ccc([N+](=O)[O-])cc2)c(=O)n1-c1cccc(F)c1,inactive,
Cc1ccc(-n2ccc(=O)c(-c3ccnc(SCc4cccc(Cl)c4)n3)n2)cc1,8.91 µM (active),

SMILES,AC50,"activity, negative = inhibition"
O=C(Cn1ccnc1[N+](=O)[O-])NCCO,,-11.3% [at 25.6 µM]
COc1ccc(C(=O)Nc2nc3c(s2)Cc2cc(OC)ccc2-3)cc1,11.2 µM (active),
CCOC(=O)c1[nH]c(C(=O)O)c(CCN(CC)CC)c1C,inactive,
CC[N+](CC)(CC)CC(=O)Nc1c(C)cccc1C,inactive,
Cn1c(=O)[nH]c(=O)c2c1nc(CN1CCOCC1)n2CCCO,inactive,
CCOc1ncnc2c1oc1nc(CC(C)C)c3c(c12)CC(C)(C)OC3,inactive,
CS(=O)(=O)Nc1cccc(-c2cncnc2NCc2cccnc2)c1,1 µM (active),
CCOC(=O)[C@]1(CC(=O)O)CCCC1=O,,-3.51% [at 11.4 µM]
c1ccc2c(c1)c1ccccc1n2Cn1c2ccccc2c2ccccc21,,-21.4% [at 11.4 µM]
CC(=O)OC[C@@H]1O[C@@H](O/N=C2/C[C@@H](O)[C@@H](O)[C@@H]3[C@@H]4C(=O)N(Cc5ccccc5)C(=O)[C@H]4CC[C@H]23)[C@H](OC(C)=O)[C@H](OC(C)=O)[C@@H]1OC(C)=O,,-25% [at 11.4 µM]
COc1ccc(NS(=O)(=O)c2ccc(I)cc2)cc1N1CCN(C)CC1,inactive,
Cc1ccc(/C=N/NC(=O)CSc2nc3nc(C)cc(C)n3n2)cc1,15.8 µM (active),
O=C(/C=C/c1ccco1)NC(=S)Nc1ccc(N2CCOCC2)c(Cl)c1,,12.4% [at 2.29 µM]
CCNS(=O)(=O)c1ccc(NS(C)(=O)=O)cc1,inactive,
COc1ccc(CNc2ncnc3ccc(-c4ccc(N(C)C)cc4)cc23)c(OC)c1,3.98 µM (active),
Cc1cc(C)c(C#N)c(SCS(=O)c2ccc(C(C)(C)C)cc2)n1 (centres undefined),7.94 µM (active),
COc1ccc2c(c1)N(CC[C@H]1CCCCN1C)c1ccccc1S2,,-24.2% [at 11.4 µM]
O=C(Cn1cccc1C(=O)c1ccccc1)NCc1cccs1,10 µM (active),
Cc1ccccc1-c1cncnc1N1CCN(C)CC1,1.58 µM (active),
Cc1cc2nnc(SCC(=O)N3CCN(c4ccccc4)CC3)n2c(N)n1,14.1 µM (active),

SMILES,AC50,"activity, negative = inhibition"
COc1cc(C)c(Br)cc1S(=O)(=O)NCc1ccccc1,inactive,
Oc1cc(O)c2c(c1)O[C@@H](c1ccc(O)c(O)c1)[C@H](O[C@@]1(c3cc(O)c(O)c(O)c3)Oc3cc(O)cc(O)c3[C@H](O)[C@@H]1O)C2,,-19.7% [at 11.4 µM]
CCS(=O)(=O)N1CCC(C(=O)NCc2ccccc2OC)CC1,,4.92% [at 11.4 µM]
O=C(NCc1ccco1)C(c1ccccc1)N(C(=O)Cc1cccs1)c1ccccc1F (centres undefined),0.794 µM (active),
CCC(C)(C(=O)NC1CCCC1)N(CC1CCCO1)C(=O)c1ccc2c(c1)OCO2 (centres undefined),3.98 µM (active),
O=C1N=C(N2CCOCC2)S/C1=C\C=C/c1ccccc1,inactive,
COc1ccc(CNc2ccnc(-c3ccccc3CN(C)C)n2)c(OC)c1,5.01 µM (active),
Cc1ccccc1-c1ccc2ncnc(N3CCN(C)CC3)c2c1,3.98 µM (active),
CC(CC(=O)Nc1ccc(Cl)c([N+](=O)[O-])c1)c1ccccc1 (centres undefined),10 µM (active),
COc1ccc2oc(-c3ccc(C)c(NC(=O)CSc4ccc(Cl)cc4)c3)nc2c1,11.2 µM (active),
CC(CO)Nc1nc(SCc2ccccc2)nc2sc3c(c12)CCC3 (centres undefined),14.1 µM (active),
Cc1cc(C)c(NC(=O)C[C@H](CC(=O)O)c2cccc3ccccc23)c(C(=O)N2CCC3(CCCC3)CC2)c1,15.8 µM (active),
C/C(=N\OC(=O)c1ccccc1)c1cc(-c2ccc(Cl)cc2)no1,inactive,
CN(C)CCCNc1c(C(=O)O)cnc2c1cnn2C,inactive,
CCOC(=S)SCC(=O)O,,-14.7% [at 11.4 µM]
CCN(CC)c1ccc(SS(=O)(=O)O)cc1,inactive,
O=C(O)C(Sc1ccc(Cl)cc1)Sc1ccc(Cl)cc1,,12.3% [at 11.4 µM]
Cc1ccc(-n2c(-c3cc(C)n(C)n3)n[nH]c2=S)cc1,14.1 µM (active),
Cn1c(=S)c2[nH]c(SCc3cccnc3)nc2n(C)c1=O,3.16 µM (active),

# Reference: PubChem BioAssay AID1851 (National Center for Advancing Translational Sciences (NCATS), 2009)
